High-throughput results as filed in PubChem.
Sampled rows, rich in hits. Any-hit rate of the full collection: about 4.6%.
D1 antag = human D1 dopamine receptor antagonism. P21728. HEK293 TREx D1 cells, calcium flux, dopamine EC80; stronger effect = lower value. activity change, negative = inhibition, % at 10 µM. 360,000 compounds, 3.2% hits; in the data active means activity change below about -30%
Target sequence (P21728 whole entry, looked up): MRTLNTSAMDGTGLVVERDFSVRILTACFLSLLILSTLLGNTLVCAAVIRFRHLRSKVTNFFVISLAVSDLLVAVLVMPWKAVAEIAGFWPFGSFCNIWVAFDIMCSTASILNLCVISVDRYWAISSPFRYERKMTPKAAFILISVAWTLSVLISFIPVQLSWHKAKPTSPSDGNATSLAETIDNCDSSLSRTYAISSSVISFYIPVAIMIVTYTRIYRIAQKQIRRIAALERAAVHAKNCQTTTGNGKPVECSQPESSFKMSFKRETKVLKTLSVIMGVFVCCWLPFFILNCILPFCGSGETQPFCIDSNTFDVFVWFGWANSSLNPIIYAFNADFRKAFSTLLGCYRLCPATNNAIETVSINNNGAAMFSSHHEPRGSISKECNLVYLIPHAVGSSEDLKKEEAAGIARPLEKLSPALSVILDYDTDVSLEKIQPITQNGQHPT
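Calcium flux readout: force-coupled, inducible Hek293 Trex D1 line, cells induced overnight at 30 C with tetracycline, dye-loaded 30–90 min at RT. Antagonism scored against EC80 dopamine challenge given 180 s after compound.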
D1 agonist = agonists of human D1 dopamine receptor | AID 504660 | 360,000 compounds, 1% hits | P21728 | HEK293 T-REx D1 cells, calcium flux, agonist mode | activation, % at 2 µM
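Tetracycline-induced HEK293 TREx D1 cells, force-coupled to calcium signalling, were dye-loaded with a no-wash calcium kit. Compound was pin-added after a 10 s baseline. Fluorescence was read kinetically at 1 cycle/s for 180 s, with calcium rises flagged as agonism.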
TRHR enhancer = TRH receptor (human) allosteric enhancement; P34981; TRHR cells, fluo-8 calcium fluorescence, EC20 TRH enhancement; enhancement, % at 2 µM; 360,000 compounds, 0.66% hits; AID 493056; in the data active means enhancement above about 30%
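TRHR-expressing cells loaded with fluo-8 calcium dye were read kinetically (ex 480/em 530) during compound addition, then stimulated with an EC20 of TRH (10 nM final). Enhancement of the Gq-mediated intracellular calcium response was scored.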
D1 potentiator = human D1 dopamine receptor positive modulation | P21728 | HEK293 TREx D1 cells, calcium flux, dopamine EC20 potentiation | potentiation, % at 10 µM | 360,000 compounds, 0.036% hits | AID 504651; in the data active means potentiation above about 30%
TRHR agonist = activates the human TRH receptor; activation, % at 2 µM; 360,000 compounds, 0.18% hits; P34981; TRHR cells, calcium flux fluo-8, FDSS agonist mode
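Read-out: compound-evoked intracellular calcium rise in TRHR cells, fluo-8 dye, kinetic FDSS fluorescence at 1 s/cycle following a 10-cycle baseline. Cells cultured overnight before dye loading (30 min–1.5 h, RT).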
Numbers stand for hits; i = inactive; ! = not active in a repeat. Unless noted, no stated cut-off is given here; in the data, active means activation above about 30%; inactive means the rest.

SMILES	D1 antag	D1 agonist	TRHR enhancer	D1 potentiator	TRHR agonist
CCc1ccc(S(=O)(=O)N(C(=O)c2ccncc2)c2ccc3oc(C)c(C(=O)OC)c3c2)cc1	i	i	i	i	i
COc1ccccc1CNC(=O)OCc1nccnc1C(=O)Nc1ccc(Br)cn1	-35	i	i	i	i
COc1cccc(NC(=O)CSc2nc3ccccc3c(=O)n2C)c1	i	50	i	i	i
COCCNC(=O)c1cccc(C)c1[N+](=O)[O-]	-33	i	i	i	i
COc1ccc(CNC(=O)Cn2c(=O)cc(-c3ccccc3)c3c(C)nn(C)c32)cc1	i	i	i	i	i
Cc1cccnc1NC(=O)Nc1cccc(Cl)c1	i	i	32	i	i
COc1cccc(-n2ccnc2SCC(=O)Nc2ccccc2F)c1	-37	i	i	i	i
Cc1ccc(-c2cn3c(n2)sc2cc(C(=O)NC4CCCCC4)ccc23)cc1	i	i	i	i	i
Cc1ccccc1C(=O)Nc1nnc(S(=O)(=O)N2CCc3ccccc32)s1	i	i	i	i	i
O=C(COC(=O)c1ccc(Cl)c([N+](=O)[O-])c1)NC1CCCC1	i	i	i	i	i
Cc1ccccc1-c1nc(CS(=O)(=O)CC(=O)NCCc2ccccc2)c(C)o1	-31!	31!	i	i	i
CNS(=O)(=O)c1ccc(NC(=O)Nc2cccc(F)c2)cc1	-50	i	i	i	i
COc1cccc(CNc2nc3ccccc3c3nc(-c4cccc(C)c4)nn23)c1	i	i	i	i	i
O=C(N/C(=C\c1ccccc1)C(=O)N1CCOCC1)c1ccco1	i	i	30.4	i	i
OC(c1cc(C(F)(F)F)nc2c(Cl)cc(Cl)cc12)C1CCCCN1 (stereo not given)	i	32.4	i	i	i
CC(C)CCNc1nc(Nc2ccccc2)c2cnn(C)c2n1	i	i	i	i	i
CCC12CN3CC(C)(CN(C1)C3c1ccc(O)cc1O)C2=O (stereo not given)	i	i	i	i	i
Cc1ccc(S(=O)(=O)N2CCN(Cc3noc(CCC(=O)N4CCCCC4)n3)CC2)c(C)c1	i	i	i	i	i
Cc1ccc2c(c1)C(c1ccncc1)=NNC(c1ccccc1)=N2	i	i	i	i	i
CCCCC(=O)NC(=S)Nc1cc(C(=O)O)ccc1OC	i	i	i	i	i
CN(C)c1ccc(/C=C(/C#N)C(=O)NCc2ccccc2)o1	i	102	i	i	43
Cc1nn(C)c2c1c(-c1ccccc1)cc(=O)n2CC(=O)NC(C)(C)C	i	i	i	i	i
CCN(CC)S(=O)(=O)c1cccc(-c2nnc(SCCCC(=O)c3ccccc3)o2)c1	i	i	i	i	i
Cn1cnnc1SCC(=O)Nc1ccccc1	i	i	i	i	i
Cn1nnnc1Sc1ncnc2scc(-c3cccc(C#N)c3)c12	i	i	i	i	i
SMILES	D1 antag	D1 agonist	TRHR enhancer	D1 potentiator	TRHR agonist
CCOc1ccccc1CNS(=O)(=O)c1cc2c(cc1C)NC(=O)CO2	i	i	i	i	i
CCOC(=O)N1CCN(C(=O)c2cccc(NC(=O)c3ccco3)c2)CC1	-63	i	i	i	i
COc1ccc(-n2c(=O)c(NC(=O)c3ccccc3)c3n(c2=S)CCCCC3)cc1	-31	i	i	i	i
CC(=O)c1ccc(NC(=O)CSc2nccn2C2CCCC2)cc1	i	i	i	i	i
COC(=O)C1=C(C)N(Cc2ccco2)C(=O)N[C@H]1c1ccc(Br)cc1	i	i	i	i	i
O=C1Nc2ccc(Cl)cc2C12Nc1ccccc1-c1nnc(SCc3ccccc3F)nc1O2 (stereo not given)	-45	i	i	i	i
O=C(NCCCN1CCOCC1)c1ccco1	-35	i	i	i	i
CCOc1ccc(CN(C)c2ccc(S(=O)(=O)N3CCN(C)CC3)cc2[N+](=O)[O-])cc1OC	-45	i	i	i	i
C=CCC(=O)OCC(=O)Nc1ccc(Oc2ccccc2)cc1	-35.2	i	i	i	i
O=C(COc1ccccc1Cl)NNC(=O)c1cc(S(=O)(=O)N2CCOCC2)ccc1N1CCCC1	-32	i	i	i	i
COCCNC(=O)c1ccc(NS(=O)(=O)c2ccc3[nH]c(=O)[nH]c3c2)cc1	i	i	i	i	i
Cc1sc2nc(C)n(/N=C/c3ccc(O)cc3O)c(=O)c2c1C	-84	i	i	i	i
O=S(=O)(Nc1cccc(CCc2ccccn2)c1)c1ccc2ccccc2c1	i	32	i	i	i
COc1cc(C)nc(-c2csc(C)n2)n1	i	i	31	i	i
CCOc1ccc(NC(=O)CC2C(=O)N(c3ccc(F)cc3)C(=O)N2CCc2sccc2C)cc1 (stereo not given)	i	i	42	i	i
CCCCSc1ncnc2c1c(-c1ccccc1)cn2-c1cccc(F)c1	i	i	i	i	i
Cc1ccc(SCc2c(C(=O)N/N=C/c3ccoc3)nnn2-c2nonc2N)cc1	-45	i	i	i	i
CCN(C#N)c1nc(NC(C)C)nc(NC(C)(C)C)n1	i	51	i	i	i
C/C=C/c1ccc(OCCN2CCc3ccccc3C2)c(OC)c1	i	i	i	i	i
C=CCOC(=O)/C(=C\c1ccccc1)NC(=O)c1ccco1	-43.1	i	i	i	i
CCOC(=O)Cc1csc(NC(=O)c2cccc([N+](=O)[O-])c2)n1	-30.6	i	i	i	i
CCc1ccc(NC(=O)N2CCOc3ccc(Cl)cc32)cc1	i	i	i	i	i
c1ccc2c(c1)nc1n2C2(N3CCOCC3)CCCC2C1N1CCOCC1 (stereo not given)	i	46.6	i	i	i
COc1ccc(-n2nc(C(=O)O)c3csc(N)c3c2=O)cc1	i	i	i	i	i
COC(=O)C1=C(C)NC(C)=C(C(=O)OCCN(C)Cc2ccccc2)C1c1cccc([N+](=O)[O-])c1 (stereo not given)	-35	i	i	i	i
SMILES	D1 antag	D1 agonist	TRHR enhancer	D1 potentiator	TRHR agonist
Cc1cccn2c3c(c(=O)nc12)C(c1ccc(F)cc1)CC(=O)N3 (stereo not given)	i	i	i	i	i
COc1ccc(S(=O)(=O)Nc2ccc3c(c2)CCC3)cc1	i	i	i	i	i
CC(C)COc1ccc(C(=O)NCC2(N3CCN(C)CC3)CCCCC2)cc1	i	i	i	i	i
COc1ccc(C(=O)C2CCN(C(=S)NCCc3ccc(OC)c(OC)c3)CC2)cc1	i	i	i	i	i
CCN(CC)S(=O)(=O)c1ccc(C(=O)Nc2nnc(C(C)C)s2)cc1	-39.8	i	i	i	i
Cc1cccc(NC(=S)NC2CC3CCCC(C2)N3Cc2cccs2)c1 (stereo not given)	-89	i	i	i	i
COc1cccc(N(C(=O)Cn2nnc3ccccc32)C(C(=O)NCc2ccco2)c2cccnc2)c1 (stereo not given)	i	i	i	i	i
CCCCNCCOCCOc1ccc(Cl)cc1Br	-41.3	i	i	i	i
CCN1CCN(c2ccc(S(=O)(=O)N3CCCCC3)cc2NC(=O)Cc2ccccc2)CC1	i	i	i	i	i
